Source: PubChem BioAssay
HCV inh = qHTS Assay for Inhibitors of Hepatitis C Virus (HCV); Huh7.5.1 HCVcc-Cre infection, luciferase reporter, 44 h; Potency, µM (highest dose often 41.8 µM), most hits filed as inhibitors; 3.4% of 340,000 active
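Infectious HCV cell culture screen: compound-treated cells (1,000/well, pre-plated 4 h) are infected with HCVcc-Cre at roughly 0.5 moi and grown 44 h. Infection is quantified by luciferase signal after 15 min substrate incubation at room temperature.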
HCMV inh = qHTS Assay for inhibitors of the human cytomegalovirus (HCMV); HFF cells, HCMV-luciferase reporter, 72 h; hits give low values; activity change, negative = inhibition, % at 57.5 µM; 4.5% of 410,000 active; AID 1259415, 2018; in the data active = activity change below about -60%; inconclusive = no clear call, values can overlap the other calls; inactive = above about -39%
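Luciferase read-out from HCMV-luciferase-infected HFFs (MOI 1 PFU/cell) 72 h post infection at 37C; compounds added after 16 h cell attachment; activity normalized between buffer-only basal and Salinomycin (10uM) inhibitor controls.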
Pf growth 96h = Primary qHTS for delayed death inhibitors of the malarial parasite plastid, 96 hour incubation | P. falciparum luciferase reporter growth, 96 h | Potency, µM (titrated, usually from 28.7 µM), most hits filed as inhibitors | 6.9% of 320,000 active
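Luminescence readout: decreased luciferase signal marks inhibited growth of reporter-expressing P. falciparum in infected red cells (2% hematocrit, 0.05% parasitemia final), exposed to compound two generations (96 h, 37 C, 5% CO2).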
Pf growth 48h = Primary qHTS for delayed death inhibitors of the malarial parasite plastid, 48 hour incubation | Potency, µM (highest dose often 28.7 µM), hits mostly inhibitors | P. falciparum luciferase growth in erythrocytes, 48 h | 5.9% of 310,000 active
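Here the parasites carry a stable luciferase gene and grow inside erythrocytes in Albumax-based RPMI medium with compound for one erythrocytic cycle. Activity is scored as loss of luminescent signal.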
LASV entry inh = qHTS for Inhibitors of binding or entry into cells for Lassa Virus | Potency, µM (highest dose often 37.9 µM), actives largely listed as inhibitors | AID 540256, 2011 | 1.2% of 300,000 active | Lassa virus pseudotype entry inhibition, cell reporter; calls by dose curve; tested in HEK293 cells; also: nearly all actives have a fitted effect of over 50% in size
Marburg entry inh = qHTS for inhibitors of binding or entry into cells for Marburg Virus; Marburg virus pseudotyped entry inhibition, cell reporter; Potency, µM (series often up to 37.8 µM), hits mostly inhibitors; 1.8% of 300,000 active; calls by dose curve; tested in HEK293 cells
Each line names hits and unclear results; the compound was inactive in the other large screens. A selection: hits, their analogues and other compounds. The true share with any hit is near 14%. Unless noted, calls follow the shape of the dose curve; as a rule, active = well fitted inhibition curve with a large enough effect; inconclusive = small, poorly fitted or top-dose-only effect, or another doubt; inactive = no such curve, though single readings can be large or run the other way.

CC(=O)N1CCc2cc(S(=O)(=O)NCCC(=O)N3CCN(Cc4ccccc4)CC3)ccc21	HCV inh inconclusive, HCMV inh -66.1, Pf growth 96h inconclusive, Pf growth 48h inconclusive, LASV entry inh inconclusive
CC1(C)C2CCC(C2)C1C/C=N/NC(N)=S (configuration not stated)	HCMV inh -73, Marburg entry inh inconclusive
O=C(O)c1ccc(NC(=O)c2ccc(Cl)c(S(=O)(=O)N3CCCCCC3)c2)cc1	none (no result: HCV inh, Pf growth 96h, Pf growth 48h)
COc1cc(NC(=O)Cn2nc(C(F)(F)F)c(Br)c2C)cc([N+](=O)[O-])c1	HCMV inh -96, Pf growth 96h inconclusive, Pf growth 48h inconclusive, Marburg entry inh inconclusive
Cc1cc(Br)c2c(c1)[C@](O)(c1cn(C)c3ccccc13)C(=O)N2C	none (no result: HCV inh, Pf growth 96h, Pf growth 48h, LASV entry inh, Marburg entry inh)
CCOC(=O)c1cccc(NC(=O)C2Cc3ccccc3N2C(=O)c2ccccc2)c1 (configuration not stated)	none (no result: HCV inh, Pf growth 96h, Pf growth 48h, Marburg entry inh)
CCOc1ccccc1N1CCN(C(=S)NC(=O)C23CC4CC(CC(C4)C2)C3)CC1	Pf growth 96h inconclusive, Pf growth 48h 8.3µM, LASV entry inh inconclusive, Marburg entry inh inconclusive
O=C(CCNC(=O)c1ccc([N+](=O)[O-])cc1)NC1CCCc2ccccc21 (configuration not stated)	Pf growth 96h inconclusive, LASV entry inh inconclusive, Marburg entry inh 2µM
CCOP(=O)(OCC)c1c2c(cc3ccc(Cl)cc13)CCC2	none (no result: HCV inh, Pf growth 96h, Pf growth 48h, LASV entry inh, Marburg entry inh)
CC(C)N(Cc1ccccc1)C(=O)COC(=O)CCC(=O)c1ccc(F)cc1	none (no result: LASV entry inh, Marburg entry inh)
CCOc1ccc(S(=O)(=O)N2CCOCC2)cc1NC(=O)CN1C(=O)NC(C)(c2ccc(C)cc2)C1=O (configuration not stated)	HCV inh inconclusive, Pf growth 96h inconclusive, Pf growth 48h 10.4µM
CN1C(=O)N(CC(=O)Nc2cccc(S(=O)(=O)N(C)c3ccccc3)c2)C(=O)C12CCCCC2	HCV inh 3.98µM, Pf growth 96h inconclusive, Pf growth 48h 14.7µM, LASV entry inh inconclusive, Marburg entry inh inconclusive
COC1(OC)C=CC(=O)C=C1NC(=O)c1ccccc1OC(C)=O	HCMV inh -78 (no result: HCV inh, Pf growth 96h, Pf growth 48h, LASV entry inh, Marburg entry inh)
O=C(C1CCCN(S(=O)(=O)c2cccc3nsnc23)C1)N1CCN(c2cccc(Cl)c2)CC1 (configuration not stated)	HCMV inh -85.5, LASV entry inh inconclusive, Marburg entry inh inconclusive (no result: HCV inh, Pf growth 96h, Pf growth 48h)
COc1ccc(OC)c(-c2csc(NC(=O)CSCc3c(C)noc3C)n2)c1	HCV inh 11.2µM, Pf growth 96h inconclusive, Pf growth 48h inconclusive, LASV entry inh inconclusive, Marburg entry inh inconclusive
Cc1nn(-c2nc3ccccc3[nH]2)c(N)c1-c1ccc(Cl)cc1	HCMV inh -68, Pf growth 96h inconclusive, Marburg entry inh inconclusive
COc1nc(N2CCOCC2)nc(C)c1[N+](=O)[O-]	Pf growth 96h 11.7µM
O=c1[nH]c2cc3c(cc2cc1C(c1nnnn1Cc1ccccc1)N1CCCCCC1)OCCO3 (configuration not stated)	Pf growth 96h inconclusive, LASV entry inh inconclusive, Marburg entry inh inconclusive (no result: Pf growth 48h)
c1ccc(Cc2cnc(N3CCN(Cc4ccc5c(c4)OCCO5)CC3)nc2)cc1	none (no result: HCV inh, Pf growth 96h, Pf growth 48h, LASV entry inh, Marburg entry inh)
COc1cc(C(=O)N2CCN(c3ccccc3)CC2)c2ccccc2n1	LASV entry inh inconclusive, Marburg entry inh inconclusive (no result: Pf growth 96h, Pf growth 48h)
COc1ccc(C(c2sc3nc(C)nn3c2O)N2CCN(Cc3ccccc3)CC2)cc1OC (configuration not stated)	Pf growth 96h 0.828µM, Pf growth 48h inconclusive (no result: LASV entry inh, Marburg entry inh)
Cc1ccc(OCCNC(=O)c2cncc(Br)c2)cc1C	HCMV inh -107
COc1ccccc1C(=O)Nc1nnc(SCC(=O)NC2CCCC2)s1	HCV inh inconclusive, LASV entry inh inconclusive, Marburg entry inh 11µM (no result: HCMV inh)
CC(Cc1cccs1)NC(=S)Nc1ccc(Cl)c(Cl)c1 (configuration not stated)	HCMV inh inconclusive, Pf growth 96h inconclusive
CCN1CCN(C(c2ccc(OC)cc2)c2nnnn2Cc2ccc3c(c2)OCO3)CC1 (configuration not stated)	Pf growth 96h inconclusive, Marburg entry inh inconclusive
CCN(CC)S(=O)(=O)c1ccc2c(c1)nc(SCC(=O)NC1CC1)n2-c1ccccc1OC	HCV inh inconclusive, Pf growth 96h inconclusive, Pf growth 48h 5.9µM
CCCCNC(=O)c1ccc2c(c1)ncn2C1CCCC1	Pf growth 96h inconclusive (no result: Pf growth 48h)
Cc1ccc(-n2ncc3c(NCc4ccccc4)ncnc32)cc1C	LASV entry inh inconclusive (no result: HCV inh, Pf growth 96h, Pf growth 48h, Marburg entry inh)
CCOc1ccc(N(C)S(=O)(=O)c2cc(-c3cc(C)no3)ccc2CC)cc1	HCV inh inconclusive, HCMV inh -90.0, Pf growth 48h 11.7µM, LASV entry inh inconclusive, Marburg entry inh inconclusive
CCCCNC(=O)/C(=C\c1ccc([N+](=O)[O-])o1)NC(=O)c1ccccc1	HCV inh inconclusive, HCMV inh inconclusive, Pf growth 48h inconclusive, Marburg entry inh inconclusive
O=C1C(n2ccc3ccccc32)c2cccc(F)c2N1Cc1ccc(Cl)nc1 (configuration not stated)	none (no result: HCV inh, Pf growth 96h, Pf growth 48h, LASV entry inh, Marburg entry inh)
O=C1CC(c2nnc(Cc3ccc(F)cc3Cl)o2)CN1c1ccccc1 (configuration not stated)	none (no result: HCV inh, Pf growth 96h, Pf growth 48h)
COc1ccccc1NS(=O)(=O)c1cc(C(=O)NCC(c2ccco2)N(C)C)ccc1C (configuration not stated)	Pf growth 96h inconclusive
COc1ccc(C2OC(=O)CC2C(=O)NCc2ccc(C)cc2)cc1OC (configuration not stated)	Pf growth 96h 9.3µM (no result: LASV entry inh, Marburg entry inh)
FC(F)(F)c1cc(-c2cccs2)nc(N2CCOCC2)n1	HCV inh inconclusive, Marburg entry inh inconclusive (no result: Pf growth 96h)
Cn1ncc2c(Nc3ccc(Cl)c(Cl)c3)ncnc21	HCV inh inconclusive (no result: LASV entry inh, Marburg entry inh)
O=C(/C=C/Sc1ccc(C(F)(F)F)cn1)c1ccccc1	HCV inh 10µM, Pf growth 48h inconclusive (no result: LASV entry inh, Marburg entry inh)
Cc1ccc(CNC(=O)CN(C(=O)C2(C)CC(=O)N=C3C=CC=CN32)c2cc(C)ccc2C)cc1 (configuration not stated)	none
O=C1CNC(c2ccccc2Cl)c2cc(Br)ccc2N1 (configuration not stated)	Pf growth 96h 4.7µM
CCC(=O)N1c2ccc(S(=O)(=O)CCC(=O)Nc3ccc(Br)c(C)c3)cc2CC1C (configuration not stated)	HCMV inh -72 (no result: HCV inh, Pf growth 96h, Pf growth 48h)
CCCNC(=O)C1(CC2CC(c3ccccc3)=NO2)CCN(C(=O)C2CCCC2)CC1 (configuration not stated)	Pf growth 96h 14.7µM, Pf growth 48h 13.1µM (no result: LASV entry inh, Marburg entry inh)
CCOC(=O)c1nnn(-c2nonc2N)c1-c1ccccc1Cl	Pf growth 48h inconclusive (no result: LASV entry inh, Marburg entry inh)
CCN1CCN(CCCNC(=O)C2c3ccccc3C(=O)N(c3ccc(OC)cc3)C2c2ccc(OC)cc2)CC1 (configuration not stated)	HCMV inh -62, Marburg entry inh inconclusive
Cc1ccc(C)c(C(O)c2ncc(-c3ccccc3Cl)[nH]2)c1 (configuration not stated)	none (no result: HCV inh, Pf growth 96h, Pf growth 48h, LASV entry inh, Marburg entry inh)
CC(C)Sc1ncc(Cl)c(C(=O)Nc2nc3ccc(S(C)(=O)=O)cc3s2)n1	none (no result: HCV inh, Pf growth 96h, Pf growth 48h)
CNC(=S)N1CCc2cc(OC)c(OC)cc2C1COc1ccc(OC)cc1 (configuration not stated)	Pf growth 96h inconclusive, Pf growth 48h inconclusive, LASV entry inh inconclusive, Marburg entry inh inconclusive
